# Measured values: paper PMC4552634, “A New Set of Chemical Starting Points with Plasmodium falciparum Transmission-Blocking Potential for Antimalarial Drug Discovery” (PLoS ONE, 2015)
# In all, about 13,000 compounds went through this assay and about 3,200 (25%) showed an effect of 50% or more. This is one part of the list.
# System: P. falciparum stage V gametocytes
# Parameters: BacTiter-Glo ATP luminescence viability of purified stage V gametocytes in 384-well plates, per cent inhibition versus DMSO
# Details: 48 h, 5 µM; inhibitor
row,SMILES,% Inhibition [%]
1,COC(=O)c1ccc(CC(C)NCC(O)c2cccc3ccccc23)cc1 (stereo not shown) [TCMDC-131432],16.03
2,CCN(CC)CCN(Cc1ccc(-c2ccc(C(F)(F)F)cc2)cc1)C(=O)Cn1c(CCc2cccc(F)c2F)nc(=O)c2cc(F)c(F)cc21 [TCMDC-141089],67.52
3,Cc1cc2nc(-c3ccc(C(=O)NC4CCN(Cc5ccccc5)CC4)cc3)[nH]c2cc1C [TCMDC-140428],-59.23
4,O=C(NCCCCCN1CCC(c2ccc(O)cc2)CC1)c1ccc(-c2ccccc2)cc1 [TCMDC-139196],-56.25
5,CCc1ccc(-n2cc(C(=O)c3cc(Br)ccc3O)cc(C#N)c2=O)cc1 [TCMDC-125186],9.775
6,COC(=O)/C=C/c1ccc(CC(C)NCC(O)c2cccc(Cl)c2)cc1 (stereo not shown) [TCMDC-131433],-3.295
7,COc1cccc(-c2csc(C(=O)NC3CCCCN(Cc4ccc(C(C)(C)C)cc4)C3)c2)c1 (stereo not shown) [TCMDC-134469],-86.38
8,Cc1ccccc1CN1CCCN(Cc2ccc(C(=O)Nc3ccc(Cl)cc3)cc2)CC1 [TCMDC-136402],-5.846
9,Cc1ccccc1CNCC(O)c1cccc(C(F)(F)F)c1 (stereo not shown) [TCMDC-140393],2.038
10,CS(=O)(=O)c1ccc(CCNCc2ccc(-c3ccc(CN(C(=O)c4ccc(Cl)nc4)C4CCN(Cc5ccccc5)CC4)cc3)nc2)cc1 [TCMDC-141519],96.79
11,O=C(c1ccccc1N=Nc1c(-c2ccccc2)[nH]n(-c2ccccc2)c1=O)N1CCOCC1 [TCMDC-125746],-15.29
12,O=C(N[C@@H](Cc1ccccc1)[C@H](O)CNC1CCCCC1)c1cc(C2CCCC2)cc(N2CCCC2=O)c1 [TCMDC-138869],29.86
13,O=[N+]([O-])c1cccc(CNCC2CCC(CNCc3cccc([N+](=O)[O-])c3)CC2)c1 (stereo not drawn) [TCMDC-141176],8.201
14,CCN(CC)CCN(Cc1ccc(-c2ccc(C(F)(F)F)cc2)cc1)C(=O)Cn1c(CCc2cccc(F)c2F)nc(=O)c2ccc(C(F)(F)F)cc21 [TCMDC-141071],34.24
15,COc1ccccc1-c1csc(C(=O)NCC2CCN(Cc3ccc(C(C)(C)C)cc3)C2)c1 (stereo not shown) [TCMDC-134511],-88.72
16,CCOc1ccc(-c2n[nH]c(C(F)(F)F)c2-c2ccccc2OC)c(O)c1 [TCMDC-124564],-16.08
17,Cc1ccc2sc(N3CCN(C(=O)c4ccc([N+](=O)[O-])o4)CC3)nc2c1C [TCMDC-124314],93.58
18,NC(=O)C1Cc2ccccc2CN1CC(=O)Nc1ccccc1Sc1ccccc1 (stereo not drawn) [TCMDC-124863],48.06
19,CCN(CCCN1CCCC1)c1cc(C)nc(Nc2ccc(Cl)cc2)n1 [TCMDC-137224],44.32
20,COc1ccc(-c2cn3c(C(=O)Nc4ccccc4Cl)c(-c4ccccc4)c4c3n2CCCC4)cc1 [TCMDC-125125],-39.86
21,CC1(C)N=C(N)N=C(N)N1OCc1cccs1 [TCMDC-131654],20.54
22,Cc1cc(C)cc(NC(=S)NCCCCN2CCN(c3cccc(Cl)c3)CC2)c1 [TCMDC-124057],38.25

row,SMILES,% Inhibition [%]
1,O=C(CCNc1ccnc(NCCc2ccc(F)cc2)n1)Nc1ccccc1 [TCMDC-134824],63.53
2,Cc1cc(C(=O)CN2C(=O)NC3(CCOc4ccccc43)C2=O)c(C)n1Cc1ccc(F)cc1 (stereo not shown) [TCMDC-125246],-0.05637
3,CN1CCCC(CN2CCN(Cc3cccc(-c4ccc(-c5nc6ccccc6[nH]5)s4)c3)CC2)C1.O=C(O)C(F)(F)F (stereo not shown) [TCMDC-133904],49.15
4,O=C(Nc1ccc(OC(F)(F)F)cc1)NC1CCN(c2ccnc3ccccc23)C1 (stereo not shown) [TCMDC-133583],-30.46
5,COc1cc2nc(N3CCC(CNC(=O)c4ccc(-c5ccc(Cl)cc5)cc4)CC3)nc(N)c2cc1OC [TCMDC-138718],145.1
6,Cc1cccc2[nH]c(-c3cccc(-c4cccc(NC(=O)c5cncn5C)c4)c3)nc12 [TCMDC-137063],85.59
7,COc1ccccc1/C=C/C(=O)N(C)C1CCN(CCCCCNC(=O)/C=C/c2ccc(Cl)c(Cl)c2)C1 (stereo not shown) [TCMDC-139996],13.3
8,COC(=O)C(Cc1ccccc1)C(CSCc1ccc(OC)cc1)C(=O)N[C@@H](C(=O)OC(C)(C)C)c1ccc(C(C)(C)C)cc1 (stereo partly shown) [TCMDC-131235],8.806
9,CCCNC(=O)Nc1cc2cc(-c3ccc(CN4CCCC4)cc3)ccc2n2c(C)nnc12 [TCMDC-136718],108.6
10,CC1(C)N=C(N)N=C(N)N1OCc1cc2ccccc2cc1CON1C(N)=NC(N)=NC1(C)C [TCMDC-131627],15.22
11,O=C(/C=C/c1ccc(Cl)c(Cl)c1)NCCCCCN1CCC(NC(=O)Nc2ccc(F)cc2F)CC1 [TCMDC-135712],11.66
12,CC(=O)c1ccccc1OCCSc1nnc(Cc2cccs2)n1C1CCCCC1 [TCMDC-123554],-19.51
13,OC(CNCc1cccc(Oc2ccc(Cl)cc2)c1)c1cccc(C(F)(F)F)c1 (stereo not shown) [TCMDC-140301],-22.32
14,CCN(CC)CCOc1ccc(N(Cc2ccc(C(C)(C)C)cc2)C(=O)c2ccc(Cc3ccccc3)cc2)cc1OC [TCMDC-140667],103.5
15,O=C(Nc1ccc(Cl)cc1)c1cc(Cl)cc2[nH]c(C(F)(F)F)nc12 [TCMDC-141586],55.63
16,CC=CC1CCNC(C(O)c2ccnc3ccc(OC)cc23)C1 (stereo not shown) [TCMDC-132000],38.01
17,COc1ccc(C(=O)Nc2ccc(Cl)cc2C(=O)Nc2ccncc2)cc1 [TCMDC-123739],84.9
18,N#Cc1ccc2[nH]cc(CN3CCC4(CC3)CN(CCNCc3ccccc3)C(=O)CO4)c2c1 [TCMDC-136734],-19.1
19,NC(=O)CN1CC=C(c2c[nH]c3ccc(Br)cc23)CC1 [TCMDC-131969],-24.55
20,CC(C)C[C@H](NC(=O)c1cc2ccccc2s1)C(=O)N[C@H]1CCN(Cc2ccc(I)c(OC3CCN(C)C3)c2)C1 (stereo partly shown) [TCMDC-140288],64.78
21,OCCC1CCN(Cc2ccc(-c3ccc(-c4nc5ccccc5[nH]4)cc3)cc2)CC1 [TCMDC-133905],-1.76
22,O=C(COc1ccc(C(=O)c2ccccc2)cc1)Nc1nccs1 [TCMDC-124432],-13.79

row,SMILES,% Inhibition [%]
1,O=C(/C=C/c1ccc2ccccc2c1)NC1CCC(CN2CCC(c3c[nH]c4ccccc34)CC2)CC1 (stereo not shown) [TCMDC-139707],26.41
2,CC(C)C[C@H](Nc1ccnc(NCC2CCCCC2)n1)C(=O)Nc1ccccc1 [TCMDC-134714],-42.51
3,O=C(CN1CCN(C(C(=O)Nc2cc(C(F)(F)F)ccc2Cl)c2ccccc2)CC1)NC1CC1 (stereo not shown) [TCMDC-125267],8.518
4,FC(F)(F)c1cccc(CNCC2CCN(Cc3ccc4c(c3)OCO4)CC2)c1 [TCMDC-141673],2.788
5,CC(=O)Oc1cc(OCc2ccccc2)c(OC(C)=O)c(OCc2ccccc2)c1 [TCMDC-123938],-24.96
6,CN(C)Cc1ccc(-c2ccc3c(Nc4ccc(Cl)cc4F)ccnc3c2)o1 [TCMDC-138389],51.2
7,O=C(/C=C/c1cc([N+](=O)[O-])ccc1Cl)NC1CCC(CN2CCC(c3c[nH]c4ccccc34)CC2)CC1 (stereo not shown) [TCMDC-139907],-55.07
8,O=C(/C=C/c1ccc(Cl)c(Cl)c1)NCCCCCN1CCCN(C(=O)Nc2ccc(Cl)c(Cl)c2)CC1 [TCMDC-135759],-47.93
9,COc1ccc(NC(=O)[C@H](CC(C)C)Nc2ccnc(NCCc3ccc(F)cc3)n2)cc1 [TCMDC-134826],23.86
10,O=C(Nc1ccc(Cl)cc1)c1cccc(CN2CCCN(Cc3cccc(O)c3)CC2)c1 [TCMDC-135963],-7.455
11,CON=C1CCC(Cn2ccnc2)(c2ccc(Cl)cc2Cl)CC1 (stereo not drawn) [TCMDC-132070],-6.365
12,O=C(Nc1cccc(-c2ccc(CN3CCCC3)cc2)c1)c1cccc(F)c1 [TCMDC-132647],5.119
13,CCN(CC)CC(O)CNc1c2ccc([N+](=O)[O-])cc2nc2cc(OC)c(OC)cc12.Cl (stereo not shown) [TCMDC-138079],90.61
14,C[C@@H](C(=O)N1CCOCC1)N1CC[C@H](NS(=O)(=O)c2ccc3ccnc(N)c3c2)C1=O [TCMDC-136755],0.9724
15,Cc1nc(-c2cccc(Nc3nccc(NCC(O)c4ccccc4)n3)c2)cs1 (stereo not shown) [TCMDC-136565],4.289
16,CC(=O)Nc1ccc2[nH]cc(C3CCN(CC4CCN(C(=O)/C=C/c5ccc(Cl)c(Cl)c5)CC4)CC3)c2c1 [TCMDC-139853],21.75
17,O=C(Nc1cccc(-c2cccc(-c3nc4ccccc4[nH]3)c2)c1)Nc1ccc(F)c(F)c1F [TCMDC-133226],-1.107
18,CN(Cc1cccc(F)c1)C1CCCN(c2cc(NC(=O)c3ccccc3)ccn2)C1 (stereo not shown) [TCMDC-135013],1.109
19,COc1cc2nc(N3CCC(CNC(=O)c4ccc(-c5ccc(C(=O)N(C)C)cc5O)cc4)CC3)nc(N)c2cc1OC [TCMDC-138752],72.56
20,Cl.c1ccc2c(Nc3ccc(Cc4ccc(Nc5c6ccccc6nc6ccccc56)cc4)cc3)c3ccccc3nc2c1 [TCMDC-137354],113.6
